Nine compounds from PMC5540273 (PLoS ONE, 2017) can be followed below.

The structures appear in SMILES notation.

What all share (conditions): concentration: 1 μM,replicates: in singlicate; n = 1
The subject of assay [1] is TYK2(JH2domain-pseudokinase).
Assay [2] deals with TYRO3.
The test system of assay [3] is ULK1.
Assay [4] concerns ULK2.
For assay [5], the system named is ULK3.
Assay [6] has as its system T1, VEGFR2.
T1 construct: gene KDR

The test system of assay [7] is T2, VPS34.
T2 construct: gene PIK3C3

Assay [8] deals with VRK2.
Assay [9] concerns WEE1.
The subject of assay [10] is WEE2.
Assay [11] has as its system WNK1.
For assay [12], the system named is WNK2.
Assay [13] relates to WNK3.
In assay [14] the test system is WNK4.
The subject of assay [15] is T3, YANK1.
T3 construct: gene STK32A

Assay [16] concerns T4, YANK2.
T4 construct: gene STK32B

Assay [17] has as its system T5, YANK3.
T5 construct: gene STK32C

The test system of assay [18] is T6, YES.
T6 construct: gene YES1

Assay [19] deals with T7, YSK1.
T7 construct: gene STK25

The subject of assay [20] is T8, YSK4.
T8 construct: gene MAP3K19
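Further: KINOMEscan kinase panel screen.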

With `CN(c1ccc2c(c1)nc(NCc1ccc(F)cc1)n2C)c1ccnc(Nc2ccc(CS(C)(=O)=O)cc2)n1.Cl` [GW813244], the “%Inh” value is 12% in assay [1]; 4% in assay [2]; 28% in assay [3]; 13% in [4]; 21% in assay [5]; 98.3% in assay [6]. In addition, the “%Inh” value was determined as 30% in assay [7]; 6% in [8]; 0% in [9]; 7% in [10]; 17% in assay [11]; 3% in [12]. The “%Inh” value in assay [13] was determined as 13%; in assay [14] it was 0%; in assay [15], 0%; in assay [16], 0%; in assay [17] it was 0%; in [18] it was 7%. The “%Inh” value was found to be 4% in assay [19] and 99.3% in [20].
With `CCN1CCN(CCCC(=O)Nc2n[nH]c3nc(-c4ccc(O)cc4)c(Br)cc23)CC1` [SB-731579], the “%Inh” value in assay [1] is reported as 0%; in [2], 0%; in assay [3] it was 0%; in assay [4] it was 0%; in [5], 6%; in [6], 0%. Also, the “%Inh” value in assay [7] came to 0%; in [8], 69%; in assay [9], 0%; in assay [10] it was 29%; in assay [11], 0%; in [12], 0%. Moreover, the “%Inh” value in assay [13], in assay [14], in assay [15], in [16], in assay [17] and in [18] was 0% each time. Besides, the results for the “%Inh” value in assay [19] and in assay [20] were 0% and 85%, respectively.
With `O=C(Nc1ccccc1)c1cccc(Oc2ccc3nccn3n2)c1`, the “%Inh” value worked out at 18% in [1]; 29% in [2]; 0% in assay [3]; 0% in assay [4]; 0% in [5]; 6% in assay [7]. The “%Inh” value worked out at 0% in assay [8]; 0% in assay [9]; 0% in assay [10]; 4% in assay [11]; 3% in [12]; 8% in assay [13]. Further, the “%Inh” value in assay [14] is given as 36%; in assay [15], 0%; in assay [16], 0%; in assay [17], 0%; in assay [18], 0%; in assay [19], 0%. Further, the “%Inh” value in assay [20] turned out to be 12%.
As to `COc1ccc(Nc2nccc(N3CCC(NC(=O)c4cccc(C#N)c4)C3)n2)cc1` (stereo not drawn) [GSK1379730], the “%Inh” value in assay [1] amounted to 18%; in assay [2], 0%; in [3], 0%; in assay [4], 0%; in assay [5] it was 10%; in assay [6], 0%. Further, the “%Inh” value in assay [7] was 46%; in assay [8], 0%; in assay [9], 0%; in assay [10], 6%; in assay [11], 2%; in [12], 5%. Besides, the “%Inh” value in assay [13] is given as 18%; in assay [14], 0%; in assay [15], 0%; in assay [16], 0%; in [17], 0%; in [18], 15%. Moreover, the “%Inh” value in assay [19] and in assay [20] was 0% throughout.
Regarding `O=C(Nc1cccc(Oc2ccc3nccn3n2)c1)Nc1cccc(C(F)(F)F)c1`, the “%Inh” value in assay [1] was 1%; in assay [2], 0%; in [3], 0%; in [4] it was 0%; in assay [5] it was 3%; in [7], 14%. Moreover, the “%Inh” value in [8] is 0%; in assay [9], 0%; in assay [10], 9%; in [11] it was 0%; in [12], 0%; in assay [13] it was 0%. Also, the “%Inh” value in assay [14] amounted to 20%; in [15], 0%; in assay [16], 0%; in assay [17], 0%; in assay [18], 0%; in assay [19], 0%. Besides, in assay [20], the “%Inh” value is listed as 96.1%.
For the compound `O=C(Nc1cccc(C(F)(F)F)c1)c1cccc(Oc2ccc3nccn3n2)c1`, the “%Inh” value is recorded as 44% in [1]; 2% in assay [2]; 2% in assay [3]; 10% in assay [4]; 23% in assay [5]; 35% in assay [7]. For the same compound, the “%Inh” value in assay [8] is given as 0%; in [9] it was 13%; in [10], 7%; in assay [11] it was 16%; in assay [12], 0%; in assay [13], 26%. The “%Inh” value is 15% in [14]; 0% in assay [15]; 0% in [16]; 30% in assay [17]; 0% in assay [18]; 0% in assay [19]. In assay [20], the “%Inh” value is 77%.
`COc1cc2ncn(-c3cc(OCC4CCCCC4)c(C(N)=O)s3)c2cc1OC` [GSK204559]: the “%Inh” value is listed as 15% in assay [1]; 0% in assay [2]; 9% in assay [3]; 0% in assay [4]; 25% in [5]; 4% in [6]. Also, the “%Inh” value in assay [7] was 20%; in [8], 0%; in [9], 0%; in assay [10] it was 25%; in assay [11] it was 0%; in assay [12], 0%. Besides, the “%Inh” value in assay [13] was 0%; in assay [14], 0%; in assay [15], 0%; in assay [16] it was 8%; in assay [17], 6%; in [18] it was 4%. The entries for the “%Inh” value in [19] and in [20] were 24% and 35%, respectively.
As to `CS(=O)(=O)Nc1ccc(-c2ccnc3[nH]ccc23)cc1` [GSK993273], the “%Inh” value in [1] is recorded as 24%; in [2] it was 0%; in [3] it was 64%; in assay [4], 10%; in [5] it was 95.4%; in assay [6] it was 48%. Moreover, the “%Inh” value in assay [7] is on record as 31%; in assay [8] it was 0%; in [9], 5%; in assay [10], 0%; in assay [11], 13%; in assay [12], 14%. Also, the “%Inh” value was determined as 9% in [13]; 0% in assay [14]; 12% in assay [15]; 0% in assay [16]; 20% in [17]; 8% in assay [18]. Besides, the “%Inh” value in assay [19] came out at 51%; in assay [20], 96.5%.
As to `CCn1c(-c2nonc2N)nc2cncc(CNC3CCNCC3)c21.Cl` [SB-747651], the “%Inh” value in [1] stood at 47%; in [2] it was 0%; in [3] it was 17%; in assay [4] it was 0%; in assay [5], 6%; in assay [6], 0%. Moreover, the “%Inh” value is given as 0% in assay [7]; 9% in [8]; 8% in assay [9]; 7% in assay [10]; 14% in assay [11]; 0% in [12]. Also, the “%Inh” value in [13] was found to be 34%; in assay [14], 21%; in assay [15] it was 3%; in [16], 0%; in [17], 40%; in [18], 11%. In addition, the “%Inh” value is 0% in assay [19] and 87% in [20].
